Source: PubChem BioAssay (The Scripps Research Institute Molecular Screening Center)
This is a sample that favours compounds with a hit; in the whole collection about 2.5% have one here.
ASK1 inh: human ASK1 kinase inhibition, primary screen | hit rate 0.99% among 22,000 | AlphaScreen MKK6 phosphorylation by ASK1, luminescence | inhibition, % at 7.44 µM | AID 1159602 | Q99683; in the data active = inhibition above about 35%;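 note: 0% = median of compound wells and 100% = no enzyme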
ULK1 inh: inhibitors of human ULK1 kinase | AlphaScreen Atg13 phosphorylation by ULK1, luminescence | inhibition, % at 5.96 µM | hit rate 1.9% among 30,000 | AID 1259251; in the data active = inhibition above about 43%;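 note: 0% = median of compound wells and 100% = no enzyme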
* hit, by the source's call; x = no result given.

SMILES	ASK1 inh	ULK1 inh
CC(=O)Nc1ccc(/C=C2/SC(=O)NC2=O)cc1	x	2.3
Cc1cnc(Nc2cccc(N(C)C)c2)nc1NCCCN1CCCC1=O	-7.9	20.3
CC(C)=N/N=C1/SC(CC(=O)O)C(=O)N1c1ccccc1 (configuration not stated)	x	1.5
Cc1cnc(Nc2ccc3ncccc3c2)nc1NCCCN1CCCC1=O	-12.9	69.5*
COc1ccc(CCNc2nc(Nc3ccc4ncccc4c3)ncc2C)cc1	-4.2	32.1
FC(F)(F)c1ccc(Cn2cnc3c(NCCN4CCOCC4)nc(Nc4ccc(C(F)(F)F)cc4)nc32)cc1	4.9	-36.4
O=C(Nc1ccc(N2CCOCC2)cc1)c1cccc(Nc2ccc(-n3ccnc3)cc2)c1	14.3	44.4*
COc1cc(N2CCOCC2)ccc1Nc1cc(Nc2ccc(F)cc2OC)c(C(F)(F)F)cn1	18.4	25.7
CCC(=O)/C=C/n1c(=S)oc2ccccc21	x	48.4*
COc1ccc(C(N)C(=O)N2CCC(Nc3cccc4c(=O)[nH]cnc34)CC2)cc1 (configuration not stated)	-9.7	6.6
O=C(NCCN1CCOCC1)c1ccnc(NCc2ccc3c(c2)OCO3)c1	-7.0	0.3
CNC(=O)c1ccccc1Nc1cc(NC(=O)Cc2ccc(OC)cc2)ncc1C(F)(F)F	0.8	70.2*
CNC(=O)c1ccccc1Nc1cc(NC(=O)Cc2cccc(OC)c2)ncc1C(F)(F)F	2.0	55.1*
CN(C)CCNC(=O)c1ccc2c(c1)CC(c1nc3ncc(-c4ccnc(N)n4)cc3[nH]1)CO2 (configuration not stated)	11.1	6.3
Cn1ccc(-c2ccccc2Nc2ccnc(Nc3ccc(N4CCOCC4)cc3)c2)n1	19.4	-3.8
N[C@@H](Cc1ccc(Br)cc1)C(=O)N1CCC(c2nc(-c3ccncc3)no2)C1 (some centres not stated)	-5.1	3.0
NC(=O)c1ccccc1Nc1cc(NC(=O)Cc2ccc(CN3CCOCC3)cc2)ncc1C(F)(F)F	28.5	62.9*
O=C(Nc1ccc(Nc2nccc(-c3ccc4nc(C5CC5)[nH]c(=O)c4c3)n2)cc1)N1CCCC1	-44.2	58.8*
CN1CCN(C(=O)c2ccc(Nc3nccc(-c4ccccc4)n3)cc2)CC1	22.5	-0.7
C#CCN1CCN(c2c(NC(=O)c3ccc(Br)o3)ccc(Cl)c2Cl)CC1	10.7	-0.1
Cc1ccccc1OCC(=O)Nc1ccccc1N1CCCC1	x	-2.4
O=C(Nc1ccc(N2CCOCC2)cc1)c1cncc(Nc2ccncc2)c1	-27.9	65.8*
O=C(NCc1ccccc1)c1ccc2nc(Br)sc2c1	-8.6	11.3
O=C(Nc1ccc(N2CCOCC2)cc1)c1ccnc(N2CCc3ccccc3C2)c1	19.3	10.8
N#Cc1cc(-c2ccnc(Nc3cccc(NC(=O)N4CCCC4)c3)n2)ccc1N1CCCC1	12.5	67.2*
SMILES	ASK1 inh	ULK1 inh
COc1ccc(/C=N/Nc2ccc([N+](=O)[O-])cc2S(=O)(=O)N2CCOCC2)cc1	x	-5.4
c1ccc(Nc2nc3ncnc(NC4CC4)c3[nH]2)nc1	12.4	-5.3
COc1ccccc1N1C(=O)c2cccc3c(C(=O)O)ccc(c23)C1=O	x	6.7
Cc1cnc(Nc2ccc3ncccc3c2)nc1Nc1ccc2c(c1)OCO2	-29.3	-10.6
Cn1nccc1Nc1cc(C(=O)Nc2ccc(N3CCOCC3)cc2)ccn1	19.8	8.5
CC(=O)c1cccc(-c2ncc(C)c(Nc3ccc(N4CCOCC4)cc3)n2)c1	14.9	18.7
Cn1c(Nc2nc(NCCO)c3ncn(CCN4CCCC4=O)c3n2)nc2ccccc21	1.7	73.4*
COc1cc(NC(=O)c2cccc(-n3cc(NC(=O)Nc4ccc(C)c([N+](=O)[O-])c4)cn3)c2)ccc1N1CCOCC1	31.6	-30.9
CN1CCN(C(=O)c2ccc(-c3nc(Nc4ccc(N5CCOCC5)cc4)c4ncn(C5CCCCC5)c4n3)cc2)CC1	13.0	0.7
Cc1[nH]ncc1-c1ccc(NC(=O)C2COc3ccc(F)cc3C2)c(N(C)CCN(C)C)c1 (configuration not stated)	-5.7	2.3
CNS(=O)(=O)c1ccccc1Nc1cc(Nc2ccc(N3CCOCC3)cc2OC)ncc1C(F)(F)F	8.2	90.8*
Nc1ccc(C(=O)OCC(=O)c2ccc(Br)cc2)cc1	x	-7.9
COc1ccc(-c2nc(Nc3cc(OC)c(OC)c(OC)c3)c3ncn(CCN4CCCC4=O)c3n2)cc1	8.4	3.2
CCN(CC)c1nc(NCc2ccccc2)nc(Nc2ccc(N3CCOCC3)cc2)n1	20.1	-16.4
c1cc(Nc2cc(Nc3ccc(N4CCOCC4)cc3)ncn2)ccn1	2.4	82.4*
c1ccc(-c2nc3ncnc(Nc4ccc(N5CCOCC5)cc4)c3[nH]2)cc1	14.7	-1.2
Cn1cc(-c2ccccc2NC(=O)Nc2ccc([N+](=O)[O-])cc2)cn1	x	-9.6
Cc1cccc(CC(=O)Nc2cnn(-c3ccc(C(=O)N4CC[C@@H](N(C)C)C4)cc3)c2)c1	1.6	3.7
Cc1cnc(NCCCN2CCCC2=O)nc1Nc1ccc(Oc2ccccc2)cc1	10.8	49.1*
Cn1nnc(-c2ccc(Nc3nccc(-c4ccc5nc(C6CC6)[nH]c(=O)c5c4)n3)cc2)n1	-21.8	44.4*
COc1ccc(C(=O)NCc2nc(-c3ccncc3)n[nH]2)cc1	-1.1	13.1
OC[C@H]1OC([S-])[C@H](O)[C@@H](O)[C@@H]1O.[Au+] (some centres not stated)	x	66.4*
O=C(NCc1cn(-c2ccncc2)nn1)c1cccc(Br)c1	-9.9	-0.4
